Several values for one entry are separate records, joined by “and”; a condition that tells them apart may be missing. Equal values may be shown once. This is part of a sample that, as a whole, favours compounds with a hit. Of some 79,000 tested, about 15% had one in any assay. Some structures have more than one record in an assay (separate samples or runs), and their calls can disagree. Activity calls are given as the source filed them. Cut-off read from the data, not from the text of the source: active = growth inhibition above about 70%; inactive = the rest.
Tests used:
[1] = NCI Yeast Anticancer Drug Screen. Data for the rad50 strain (AID 155);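 note: 0% = growth of vehicle-only cultures of the same strain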; conditions: S. cerevisiae rad50 strain growth inhibition, stronger effect = higher value
How it was run: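 Growth of the mutant yeast was measured after compound exposure and referenced to vehicle-treated cultures.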

[2] = NCI Yeast Anticancer Drug Screen. Data for the mec2-1 strain (AID 157); conditions: S. cerevisiae mec2-1 strain, stronger effect = higher value
How it was run: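 Test agents were screened against the mec2-1 yeast strain, with defined DNA repair or cell cycle alteration. Growth was scored as inhibition against vehicle-only controls.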

[3] = NCI Yeast Anticancer Drug Screen. Data for the sgs1 mgt1 strain (AID 161);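 note: 0% = growth of cultures given vehicle only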; conditions: S. cerevisiae sgs1 mgt1 strain, stronger effect = higher value
How it was run: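 Read-out: growth inhibition vs vehicle controls. Cells: mutant yeast strain deficient in DNA damage repair.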

[4] = NCI Yeast Anticancer Drug Screen. Data for the cln2 rad14 strain (AID 165);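 note: 0% = growth equal to vehicle treated cultures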; conditions: S. cerevisiae cln2 rad14 strain, stronger effect = higher value
How it was run: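 Growth of compound-exposed yeast (cln2 rad14 genotype) measured and expressed as inhibition relative to vehicle.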

[5] = NCI Yeast Anticancer Drug Screen. Data for the bub3 strain (AID 167); conditions: S. cerevisiae bub3 mutant strain, stronger effect = higher value
How it was run: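 Whole-cell yeast assay. The mutant strain was incubated with compounds, and growth inhibition was determined by comparison with vehicle-treated cells.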

[6] = NCI Yeast Anticancer Drug Screen. Data for the mlh1 rad18 strain (AID 175); conditions: S. cerevisiae mlh1 rad18 strain growth inhibition, stronger effect = higher value
How it was run: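 In this whole-cell yeast screen, a strain with altered DNA damage repair is challenged with compound, and its growth is measured against matched vehicle-treated controls.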

[7] = at 5.0 µM (retest, dose inferred, filed as 0.5)
[8] = at 50.0 µM (retest, dose inferred, filed as 5.0)

Measured: growth inhibition

O=C1c2ccccc2C(=O)c2cc(S(=O)(=O)O)ccc21
77.7% (active) and 19.6% (inactive): [6]; at 50.0 µM
inactive: [1]; [7] 3% | [1]; [8] 27% | [2]; [7] 1% | [2]; [8] 26% | [2]; at 50.0 µM 36.2% and 36.1% | [3]; [7] 6% | [3]; [8] 42% | [3]; at 50.0 µM 67.7% and 37% | [4]; [7] 6% | [4]; [8] 30% | [4]; at 50.0 µM -26.8% and 9.95% | [5]; [7] 0% | [5]; [8] 22% | [5]; at 50.0 µM 67.3% and 44.7% | [6]; [7] 7% | [6]; [8] 41%
73% (active) and 25.7% (inactive): [1]; at 50.0 µM

O=C1c2ccccc2C(=O)N1CC[P+](c1ccccc1)(c1ccccc1)c1ccccc1
inactive: [1]; [7] 48% | [2]; [7] 36% | [2]; at 50.0 µM 58.5% and 46.8% | [3]; [7] 20% | [3]; [8] 69% | [3]; at 50.0 µM 63.5% and 62.5% | [4]; [7] -5% | [4]; [8] 47% | [4]; at 50.0 µM 20.8% and 40% | [5]; [7] 30% | [5]; at 50.0 µM 57.9% and 43.3% | [6]; [7] 43% | [6]; at 50.0 µM 63.1% and 54.9%
active: [1]; [8] 79% | [2]; [8] 87% | [5]; [8] 79% | [6]; [8] 85%
70.5% (active) and 58.6% (inactive): [1]; at 50.0 µM

O=C(NC(C(=O)O)c1ccccc1)OCc1ccccc1 (configuration not stated)
-12.2% (inactive) and 88% (active): [4]; at 50.0 µM
inactive: [1]; [7] -3% | [1]; [8] -3% | [1]; at 50.0 µM -3% and -15.4% and 0.9% | [2]; [7] 1% | [2]; [8] 0% | [2]; at 50.0 µM -28.1% and -22.8% and 0.9% | [3]; [7] -1% | [3]; [8] -2% | [3]; at 50.0 µM -23.6% and -3.2% | [4]; [7] 1% | [4]; [8] -2% | [5]; [7] -1% | [5]; [8] -2% | [5]; at 50.0 µM -8.4% and 21.4% | [6]; [7] 3% | [6]; [8] -1% | [6]; at 50.0 µM -7.9% and 2.55% and 48.3%

COC(=O)CSC(=S)N1CCOCC1
inactive: [1]; [7] 2% | [1]; [8] 6% | [1]; at 50.0 µM -6.85% | [2]; [7] 9% | [2]; [8] 4% | [2]; at 50.0 µM -5.75% | [3]; [7] 4% | [3]; [8] 22% | [3]; at 50.0 µM -5.3% | [4]; [7] 7% | [4]; [8] -4% | [4]; at 50.0 µM -38% | [5]; [7] -3% | [5]; [8] -5% | [5]; at 50.0 µM -10.1% | [6]; [7] 4% | [6]; [8] 5% | [6]; at 50.0 µM 24.2%

Clc1nc2nc(Cl)c(Cl)n2nc1Cl
inactive: [1]; [7] -4% | [1]; [8] -5% | [2]; [7] -3% | [2]; [8] -7% | [3]; [7] -2% | [3]; [8] -11% | [4]; [7] 4% | [4]; [8] -1% | [5]; [7] -5% | [5]; [8] -8% | [6]; [7] -8% | [6]; [8] -4%
active: [1]; at 50.0 µM 98.5% | [2]; at 50.0 µM 99.7% | [3]; at 50.0 µM 99.5% | [4]; at 50.0 µM 98.8% | [5]; at 50.0 µM 99.3% | [6]; at 50.0 µM 99.5%

CC12CCC3c4ccc(O)cc4CCC3C1CCC2S (configuration not stated)
-7.35% (inactive) and 96.5% (active): [1]; at 50.0 µM
inactive: [1]; [7] -4% | [2]; [7] -31% | [2]; at 50.0 µM -1.65% and 49.3% | [3]; [7] -19% | [3]; at 50.0 µM -2.95% and 52.2% | [4]; [7] -3% | [5]; [7] -9% | [6]; [7] -26%
-5.3% (inactive) and 94.8% (active): [4]; at 50.0 µM
active: [1]; [8] 96% | [2]; [8] 97% | [3]; [8] 97% | [4]; [8] 96% | [5]; [8] 97% | [6]; [8] 95%
0.75% (inactive) and 98.1% (active): [5]; at 50.0 µM
-2.3% (inactive) and 96.3% (active): [6]; at 50.0 µM

Nc1c(C(=O)O)ccc(C(=O)O)c1C(=O)O
inactive: [1]; [7] -131% | [1]; [8] -173% | [1]; at 50.0 µM -5.95% and 2.45% | [2]; [7] -50% | [2]; [8] -53% | [2]; at 50.0 µM 14.1% and -1% | [3]; [7] -54% | [3]; [8] -67% | [3]; at 50.0 µM 25% and 3.8% | [4]; [7] -56% | [4]; [8] -60% | [4]; at 50.0 µM 3.75% and -23.4% | [5]; [7] -65% | [5]; [8] -79% | [5]; at 50.0 µM -2.6% and -5.8% | [6]; [7] -113% | [6]; [8] -123% | [6]; at 50.0 µM 33.5% and -12.9%

CCc1nc(N)nc(N)c1-c1ccc(Cl)c(N=[N+]=[N-])c1
6.65% (inactive) and 71.2% (active): [1]; at 50.0 µM
inactive: [1]; [7] 41% | [1]; [8] 40% | [2]; [7] 18% | [2]; [8] 21% | [2]; at 50.0 µM -15.3% and 65.5% | [3]; [7] 56% | [3]; [8] 54% | [3]; at 50.0 µM -0.8% and 61.6% | [4]; [7] 18% | [4]; [8] 28% | [4]; at 50.0 µM -6.55% and 62.5% | [5]; [7] 30% | [5]; [8] 26% | [5]; at 50.0 µM 6.35% and 54.5% | [6]; [7] 65% | [6]; [8] 62% | [6]; at 50.0 µM -1.7% and 27.7%

O=C1/C(=C\c2ccc([N+](=O)[O-])cc2)Sc2scc(-c3ccc(O)c(O)c3)[n+]21
inactive: [1]; [7] 6% | [2]; [7] -10% | [3]; [7] 14% | [4]; [7] -4% | [5]; [7] -19% | [6]; [7] 23%
active: [1]; [8] 93% | [1]; at 50.0 µM 83.2% | [2]; [8] 95% | [2]; at 50.0 µM 93.8% | [3]; [8] 96% | [3]; at 50.0 µM 94.9% | [4]; [8] 93% | [4]; at 50.0 µM 71.1% | [5]; [8] 98% | [5]; at 50.0 µM 92.5% | [6]; [8] 97% | [6]; at 50.0 µM 90.8%

Fc1ccc(NC(=S)SCc2ccc3c(c2)OCO3)cc1
active: [1]; [8] 98% | [1]; at 50.0 µM 99% | [2]; [8] 99% | [2]; at 50.0 µM 98.5% | [3]; [8] 99% | [3]; at 50.0 µM 99.5% | [4]; [8] 95% | [4]; at 50.0 µM 98.5% | [5]; [8] 97% | [5]; at 50.0 µM 98.9% | [6]; [8] 95% | [6]; at 50.0 µM 99.3%
inactive: [1]; [7] 3% | [2]; [7] 1% | [3]; [7] 3% | [4]; [7] -13% | [5]; [7] -8% | [6]; [7] -4%

O=C(CC(=O)CC(O)(c1ccccc1)c1ccccc1)CC(=O)c1ccccc1
active: [1]; [8] 95% | [1]; at 50.0 µM 98.4% | [2]; [8] 98% | [2]; at 50.0 µM 98% | [3]; [8] 98% | [3]; at 50.0 µM 98% | [4]; [8] 94% | [4]; at 50.0 µM 98% | [5]; [8] 96% | [5]; at 50.0 µM 97.2% | [6]; [8] 97% | [6]; at 50.0 µM 98%
inactive: [1]; [7] -4% | [2]; [7] -10% | [3]; [7] 0% | [4]; [7] -11% | [5]; [7] -8% | [6]; [7] 30%

[N-]=[N+]=CC(=O)OCC1NC(=O)C(COC(=O)C=[N+]=[N-])NC1=O (configuration not stated)
3.8% (inactive) and 85.3% (active): [5]; at 50.0 µM
4.15% (inactive) and 86.6% (active): [6]; at 50.0 µM
-10.3% (inactive) and 80.2% (active): [1]; at 50.0 µM
inactive: [1]; [7] 5% | [1]; [8] -1% | [2]; [7] 2% | [2]; [8] 6% | [3]; [7] -1% | [3]; [8] 3% | [4]; [7] -2% | [4]; [8] -7% | [5]; [7] -1% | [5]; [8] -2% | [6]; [7] 2% | [6]; [8] 1%
12.6% (inactive) and 71.3% (active): [3]; at 50.0 µM
-20.1% (inactive) and 85.7% (active): [2]; at 50.0 µM
6.1% (inactive) and 76% (active): [4]; at 50.0 µM

CC(C)(S)C(N)C(=O)O (configuration not stated)
inactive: [1]; [7] -14% | [1]; [8] 4% | [1]; at 50.0 µM -12.3% and -14.5% and 21.1% | [2]; [7] 1% | [2]; [8] -8% | [2]; at 50.0 µM -9.15% and 2.8% and -17.5% | [3]; [7] -2% | [3]; [8] -9% | [3]; at 50.0 µM -9.7% and -11.3% and 3% | [4]; [7] 4% | [4]; [8] -1% | [4]; at 50.0 µM -2.5% and 45.3% and 3.15% | [5]; [7] -9% | [5]; [8] -13% | [5]; at 50.0 µM -13.6% and -0.75% and 24.6% | [6]; [7] -3% | [6]; [8] -1% | [6]; at 50.0 µM 6.8% and 9.35% and 3.55%

CCN(CC)CCOc1ccc2c(C)c(-c3ccccc3)c(=O)oc2c1
inactive: [1]; [7] 0% | [1]; [8] 23% | [1]; at 50.0 µM 62% | [2]; [7] -3% | [2]; [8] 34% | [2]; at 50.0 µM 3% | [3]; [7] 10% | [3]; [8] 38% | [3]; at 50.0 µM 34.8% | [4]; [7] -5% | [4]; [8] 18% | [4]; at 50.0 µM -44.8% | [5]; [7] -4% | [5]; [8] 27% | [5]; at 50.0 µM 60.8% | [6]; [7] 2% | [6]; [8] 30% | [6]; at 50.0 µM 21.1%
